Measured values reported in PubChem BioAssay AID1159580 (chemical genetic matrix, 2015).
“And” between values parts separate entries of the source, which are not always exact repeats. Equal values may be shown once. About 2,000 (36%) of roughly 5,500 compounds were called active. Roughly 18% stayed inconclusive and do not appear here. Rule as the data show it: active = normalized growth mostly below about 0.91 (no sharp cut-off); inconclusive = no clear call, values can overlap the other calls; inactive = mostly above about 0.92. The list shows a part of the results.

Test: chemical genetic growth profiling, strain panel (AID 1159580);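 also: tested at 20 µM; growth read once vehicle control cultures reached saturation at 30 °C; 1 = growth at the plate median or of vehicle wells; lower values mean less growth of the strain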
Conditions: S. cerevisiae deletion strains, growth OD

Measured: normalized growth

COC(=O)/C(=C1\OC(=O)C(c2ccccc2)=C1O)c1ccccc1
inactive: locus YAL013W, strain DEP1, active compounds read low 1.01 | locus YAL021C, strain ccr4, active compounds read low 0.979 | locus YAL026C, strain drs2, active compounds read low 0.979 | locus YAL030W, strain snc1, active compounds read low 0.981 | locus YBL061C, strain skt5, active compounds read low 0.977 | locus YBR009C, strain hhf1, active compounds read low 1 | locus YBR021W, strain FUR4, active compounds read low 0.963 | locus YBR023C, strain chs3, active compounds read low 0.976 | locus YBR171W, strain sec66, active compounds read low 0.987 | locus YBR229C, strain ROT2, active compounds read low 0.993 | locus YBR231C, strain swc5, active compounds read low 0.985 | locus YBR279W, strain paf1, active compounds read low 0.984 | locus YCL011C, strain gbp2, active compounds read low 0.979 | locus YCL016C, strain dcc1, active compounds read low 0.981 | locus YCL029C, strain bik1, active compounds read low 0.987 | locus YCL061C, strain MRC1, active compounds read low 0.966 | locus YCL069W, strain vba3, active compounds read low 0.968 | locus YCR088W, strain abp1, active compounds read low 0.962 | locus YDL005C, strain med2, active compounds read low 0.974 | locus YDL035C, strain GPR1, active compounds read low 1 | locus YDL040C, strain nat1, active compounds read low 0.969 | locus YDL074C, strain BRE1, active compounds read low 1.03 | locus YDL101C, strain DUN1, active compounds read low 1.01 | locus YDL134C, strain PPH21, active compounds read low 0.998 | locus YDL185W, strain tfp1, active compounds read low 0.987 | locus YDL192W, strain arf1, active compounds read low 1 | locus YDR001C, strain nth1, active compounds read low 0.958 | locus YDR069C, strain doa4, active compounds read low 1.01 | locus YDR101C, strain arx1, active compounds read low 1 | locus YDR137W, strain rgp1, active compounds read low 0.967 | locus YDR150W, strain NUM1, active compounds read low 0.987 | locus YDR159W, strain sac3, active compounds read low 0.974 | locus YDR162C, strain NBP2, active compounds read low 1.02 | locus YDR195W, strain ref2 0.943 | locus YDR297W, strain sur2, active compounds read low 0.977 | locus YDR318W, strain mcm21, active compounds read low 0.986 | locus YDR334W, strain swr1, active compounds read low 0.971 | locus YDR335W, strain msn5, active compounds read low 0.982 | locus YDR388W, active compounds read low 0.993 | locus YDR392W, strain spt3, active compounds read low 0.972 | locus YDR502C, strain sam2, active compounds read low 1.01 | locus YEL003W, strain gim4, active compounds read low 0.985 | locus YEL037C, strain rad23, active compounds read low 0.973 | locus YEL061C, strain CIN8 (second series), active compounds read low 0.964 | locus YEL061C, strain CIN8, active compounds read low 0.984 | locus YER015W, strain faa2, active compounds read low 0.967 | locus YER016W, strain bim1, active compounds read low 0.984 | locus YER110C, active compounds read low 0.997 | locus YER111C, strain swi4, active compounds read low 0.976 | locus YER155C, strain BEM2 (second series), active compounds read low 1 | locus YER155C, strain BEM2, active compounds read low 0.994 | locus YER167W, strain BCK2, active compounds read low 0.999 | locus YFR010W, strain ubp6, active compounds read low 0.991 | locus YGL078C, strain dbp3, active compounds read low 0.993 | locus YGL086W, strain mad1, active compounds read low 1.01 | locus YGL167C, strain pmr1, active compounds read low 0.951 | locus YGL173C, strain kem1, active compounds read low 0.993 | locus YGL227W, strain vid30, active compounds read low 0.977 | locus YGL240W, strain doc1, active compounds read low 1.02 | locus YGL248W, strain PDE1, active compounds read low 1 | locus YGL253W, strain hxk2, active compounds read low 0.968 | locus YGR078C, strain PAC10, active compounds read low 1.03 | locus YGR135W, strain pre9, active compounds read low 0.995 | locus YGR229C, strain SMI1, active compounds read low 0.98 | locus YGR252W, strain gcn5, active compounds read low 0.984 | locus YHR013C, strain ard1, active compounds read low 0.963 | locus YHR027C, strain rpn1, active compounds read low 0.976 | locus YHR030C, strain SLT2, active compounds read low 0.99 and 0.914 | locus YHR079C, strain IRE1 (second series), active compounds read low 0.991 | locus YHR079C, strain IRE1, active compounds read low 0.912 | locus YHR094C, strain hxt1, active compounds read low 0.989 | locus YHR129C, strain ARP1, active compounds read low 0.989 | locus YHR142W, strain chs7, active compounds read low 0.93 | locus YHR200W, strain rpn10, active compounds read low 0.988 | locus YIL066C, strain RNR3, active compounds read low 1.01 | locus YIL073C, strain SPO22, active compounds read low 1.05 | locus YIL125W, strain kgd1, active compounds read low 0.974 | locus YIR030C, strain dcg1, active compounds read low 0.998 | locus YJL092W, strain hpr5, active compounds read low 0.959 | locus YJL095W, strain BCK1 (second series), active compounds read low 0.973 | locus YJL095W, strain BCK1, active compounds read low 1.05 and 0.936 | locus YJL115W, strain asf1, active compounds read low 0.974 | locus YJL129C, strain trk1, active compounds read low 0.917 | locus YJL134W, strain LCB3, active compounds read low 0.991 | locus YJL154C, strain vps35, active compounds read low 0.957 | locus YJL164C, strain tpk1, active compounds read low 0.986 | locus YJL166W, strain qcr8, active compounds read low 0.993 | locus YJL168C, strain set2, active compounds read low 0.996 | locus YJL187C, strain SWE1 (second series), active compounds read low 1.04
